outcome, Potency and max activation data for eleven molecules are collected here from PubChem BioAssay (Tox21).

A number with no mark means an inactive call. Inconclusive results are not listed. Calls of active or inactive are those of the source. Unless noted, calls follow the shape of the dose curve; as a rule, active = well fitted curve in the direction sought with a large enough effect in the repeat runs; inconclusive = weak or mixed curves; inactive = no such curve, though single readings can be large; an effect the other way counts as inactive or inconclusive.

The target in assay [1] is Thyrotropin-releasing hormone receptor (Homo sapiens) (UniProt P34981). Nature of the assay: qHTS assay to identify small molecule agonists of the thyrotropin-releasing hormone receptor (TRHR) signaling pathway (AID 1346891; calls by dose curve; also: series mostly up to about 58 µM). An outline of the steps: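 TRHR-expressing HEK293 cells were plated 18 h at 37 °C/5% CO2, loaded with calcium dye 2 h at 37 °C, then given compound in DMSO; fluorescence was read kinetically for 3 min at 1 s intervals.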
Thyrotropin-releasing hormone receptor (Homo sapiens), sequence (P34981 whole entry, looked up): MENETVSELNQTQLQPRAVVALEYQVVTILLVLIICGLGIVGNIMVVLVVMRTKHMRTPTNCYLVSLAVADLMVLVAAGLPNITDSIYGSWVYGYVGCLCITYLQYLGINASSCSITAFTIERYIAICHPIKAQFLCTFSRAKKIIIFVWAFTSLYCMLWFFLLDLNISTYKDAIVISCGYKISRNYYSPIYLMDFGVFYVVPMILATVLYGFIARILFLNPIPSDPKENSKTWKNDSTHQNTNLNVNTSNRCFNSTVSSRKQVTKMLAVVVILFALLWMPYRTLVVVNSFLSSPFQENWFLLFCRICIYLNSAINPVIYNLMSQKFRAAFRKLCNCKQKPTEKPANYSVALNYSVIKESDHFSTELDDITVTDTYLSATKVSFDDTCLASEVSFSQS

Assay [2] in a line: Human pregnane X receptor (PXR) small molecule agonists, qHTS cell viability counter screen (AID 1346977). Also: nearly all actives have a fitted effect of over 50% in size. An outline of the steps:
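PXR-Luc HepG2 cells in medium with 5% charcoal-stripped FBS were pre-incubated 5hr, then exposed to compounds for 24hr at 37C. Viability was read in the same wells by CellTiter-Fluor fluorescence, reagent added after 23hr with a 1hr incubation.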

A short description of assay [3]: Caspase-3/7 induction in HepG2 cells by small molecules, qHTS assay (AID 1346978). Also: nearly all actives have a fitted effect of over 15% in size. In short, it runs like this:
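Caspase-3/7 induction was measured by Caspase-Glo 3/7 luminescence (30 min, room temperature) after a 17 hr compound exposure of wild-type HepG2 cells seeded at 2,000 per well and pre-incubated 5 hr.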

Assay [4] is described as follows: Caspase-3/7 induction in CHO-K1 cells by small molecules, qHTS cell viability counter screen (AID 1346979). Also: nearly all actives have a fitted effect of over 35% in size. An outline of the steps: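 Wild-type CHO-K1 cells were seeded at 1,500 per well, rested 5hr at 37 C, then exposed to compounds in DMSO. After 16hr, CellTiter-Fluor reagent was added and fluorescence read 1hr later as the viability measure.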
Assay [5] in a line: Caspase-3/7 induction in CHO-K1 cells by small molecules, qHTS assay (AID 1346980). Also: nearly all actives have a fitted effect of over 15% in size. In short, it runs like this: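 Luminescent Caspase-Glo 3/7 read (30min, room temperature) quantified apoptosis induction. Cells were wild-type CHO-K1, treated with compound for 17hr at 37 C and 5% CO2.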
Assay [6] in a line: Caspase-3/7 induction in HepG2 cells by small molecules, qHTS cell viability counter screen (AID 1346981). Also: series mostly up to about 92 µM; nearly all actives have a fitted effect of over 30% in size. An outline of the steps:
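Multiplexed with the caspase-3/7 assay: HepG2 cells, 16 hr compound treatment, CellTiter-Fluor viability detection by fluorescence.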

For assay [7], the target named is Nuclear receptor subfamily 1 group I member 2 (Homo sapiens) (UniProt O75469). Nature of the assay: Human pregnane X receptor (PXR) small molecule agonists, qHTS assay (AID 1346982). Also: nearly all actives have a fitted effect of over 35% in size. Also: potency is read from the fitted curve at half-maximal effect. An outline of the steps:
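We seeded PXR-Luc HepG2 cells in assay medium containing 5% charcoal-stripped FBS, added compounds 5 hr later, incubated 24 hr, and read luminescence with ONE-Glo reagent.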

Assay [8] has as its target Cytochrome P450 2C19 (Homo sapiens) (UniProt P33261). Nature of the assay: Cytochrome P450 Family 2 Subfamily C Member 19 (CYP2C19) small molecule antagonists: luciferase reporter qHTS assay (AID 1671197). Also: nearly all actives have a fitted effect of over 65% in size. Also: potency is read from the fitted curve at half-maximal effect. In short, it runs like this: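 Luminescent readout of CYP2C19 activity: luciferin product detected 20 min after adding detection reagent. Before that, compound and enzyme-substrate mix preincubated 10 min at room temperature; NADPH-regenerating system started a 1 h, 37C reaction. Ketoconazole as positive control.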

Assay [9] deals with Cytochrome P450 2C9 (Homo sapiens) (UniProt P11712). Nature of the assay: Cytochrome P450 Family 2 Subfamily C Member 9 (CYP2C9) small molecule antagonists: luciferase reporter qHTS assay (AID 1671198). Also: nearly all actives have a fitted effect of over 50% in size. Also: potency is read from the fitted curve at half-maximal effect. An outline of the steps: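 Enzyme-substrate mix preincubated with compound 10 min at room temperature; reaction started with NADPH regeneration solution, 1 h 37C. Luminescent luciferin product read after 20 min detection reagent.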
Cytochrome P450 2C9 (Homo sapiens), sequence (P11712 whole entry, looked up): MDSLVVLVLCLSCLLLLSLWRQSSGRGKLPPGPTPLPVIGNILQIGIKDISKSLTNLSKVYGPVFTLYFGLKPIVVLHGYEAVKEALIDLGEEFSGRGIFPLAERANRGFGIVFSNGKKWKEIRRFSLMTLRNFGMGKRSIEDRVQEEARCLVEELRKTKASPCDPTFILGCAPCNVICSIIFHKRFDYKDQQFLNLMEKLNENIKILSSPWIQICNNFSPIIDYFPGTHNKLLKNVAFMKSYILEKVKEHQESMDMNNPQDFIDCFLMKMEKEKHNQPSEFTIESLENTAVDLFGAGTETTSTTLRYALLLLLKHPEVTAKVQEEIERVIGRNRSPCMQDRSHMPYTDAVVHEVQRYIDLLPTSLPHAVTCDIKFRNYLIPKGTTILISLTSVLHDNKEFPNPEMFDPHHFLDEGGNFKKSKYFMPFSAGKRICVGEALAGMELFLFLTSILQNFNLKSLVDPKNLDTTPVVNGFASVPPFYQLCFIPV

Assay [10] deals with Cytochrome P450 1A2 (Homo sapiens) (UniProt P05177). Description: Cytochrome P450 Family 1 Subfamily A Member 2 (CYP1A2) small molecule antagonists: luciferase reporter qHTS assay (AID 1671199). Also: nearly all actives have a fitted effect of over 50% in size. Also: potency is read from the fitted curve at half-maximal effect. An outline of the steps:
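CYP1A2 turnover of a luminogenic substrate was quantified after 1 h with NADPH regeneration at room temperature. Furafylline served as positive control.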

Assay [11] concerns the target Voltage-gated inwardly rectifying potassium channel KCNH2 (Homo sapiens) (UniProt Q12809). Description: Human Ether-a-go-go-Related Gene (hERG) channel small molecule antagonists: fluorescence cell-based qHTS assay (AID 1671200). Also: nearly all actives have a fitted effect of over 50% in size. Also: potency is read from the fitted curve at half-maximal effect. An outline of the steps:
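U2OS cells expressing the channel were plated at 1000 cells/well, incubated overnight at 37 C, then loaded with FluxOR II thallium-sensitive dye for 1 h at room temperature in the dark, with a further 10 min at room temperature before stimulation.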

Assay [12] has as its target Cytochrome P450 3A4 (Homo sapiens) (UniProt P08684). Nature of the assay: Cytochrome P450 Family 3 Subfamily A Member 4 (CYP3A4) small molecule antagonists: luciferase reporter qHTS assay (AID 1671201). Also: nearly all actives have a fitted effect of over 50% in size. Also: potency is read from the fitted curve at half-maximal effect. In short, it runs like this:
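P450-Glo CYP3A4 system with proluciferin substrate; compounds preincubated 10 min RT with enzyme-substrate mix, then NADPH regeneration added for 1 h RT. Detection reagent 20 min, luminescence read as relative luminescence units.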

In assay [13] the target is Cytochrome P450 2D6 (Homo sapiens) (UniProt P10635). Nature of the assay: Cytochrome P450 Family 2 Subfamily D Member 6 (CYP2D6) small molecule antagonists: luciferase reporter qHTS assay (AID 1671196). An outline of the steps: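 Luminescence (RLU), read 20 min after detection reagent, indicated CYP2D6 conversion of proluciferin to luciferin during a 1 h NADPH-dependent reaction at room temperature.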
Cytochrome P450 2D6 (Homo sapiens), sequence (P10635 whole entry, looked up): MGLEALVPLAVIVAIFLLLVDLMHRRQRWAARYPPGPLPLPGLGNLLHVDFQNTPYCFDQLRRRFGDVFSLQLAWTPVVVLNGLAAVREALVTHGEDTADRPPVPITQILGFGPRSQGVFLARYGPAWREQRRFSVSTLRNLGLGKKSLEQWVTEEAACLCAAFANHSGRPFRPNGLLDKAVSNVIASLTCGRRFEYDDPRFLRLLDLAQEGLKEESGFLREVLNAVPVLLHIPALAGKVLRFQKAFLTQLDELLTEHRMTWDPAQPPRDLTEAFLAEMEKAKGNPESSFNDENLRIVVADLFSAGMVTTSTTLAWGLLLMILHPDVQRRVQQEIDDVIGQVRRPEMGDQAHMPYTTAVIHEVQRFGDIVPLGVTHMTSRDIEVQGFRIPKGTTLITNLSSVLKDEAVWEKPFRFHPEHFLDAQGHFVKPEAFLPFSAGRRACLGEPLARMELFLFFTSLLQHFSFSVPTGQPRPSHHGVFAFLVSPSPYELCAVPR

Assay [14] deals with Nuclear receptor subfamily 1 group I member 2 (Rattus norvegicus) (UniProt Q9R1A7). Description: Rat pregnane X receptor (rPXR) activation by small molecules, qHTS assay (AID 1346983). Also: nearly all actives have a fitted effect of over 20% in size. The settings on record: rPXR luciferase reporter cells, One-Glo luminescence, 24 h; max activation: hits give high values. In short, it runs like this: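 Luminescent readout (One-Glo luciferase, 30 min room temperature) followed 24 hr compound treatment at 37 C of rPXR cells plated 2,000 per well and preincubated 5hr; qHTS format with compounds delivered in DMSO.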
Nuclear receptor subfamily 1 group I member 2 (Rattus norvegicus), sequence (Q9R1A7 whole entry, looked up): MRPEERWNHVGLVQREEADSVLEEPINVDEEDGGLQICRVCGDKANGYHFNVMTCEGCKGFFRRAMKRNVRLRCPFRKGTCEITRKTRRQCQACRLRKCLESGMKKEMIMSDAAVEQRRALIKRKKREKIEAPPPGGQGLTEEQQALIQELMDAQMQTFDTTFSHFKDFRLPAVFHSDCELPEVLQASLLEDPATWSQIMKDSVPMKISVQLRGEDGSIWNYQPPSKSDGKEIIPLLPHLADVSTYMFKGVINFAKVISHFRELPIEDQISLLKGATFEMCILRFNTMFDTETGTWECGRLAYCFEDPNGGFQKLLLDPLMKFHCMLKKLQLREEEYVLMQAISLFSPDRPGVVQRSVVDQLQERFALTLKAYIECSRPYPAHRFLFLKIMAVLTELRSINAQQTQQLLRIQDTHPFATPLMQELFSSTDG
% is scaled to controls: 0 for no effect and ±100 for the full control effect.

Cytochrome P450 1A2 (Homo sapiens), sequence (P05177 whole entry, looked up): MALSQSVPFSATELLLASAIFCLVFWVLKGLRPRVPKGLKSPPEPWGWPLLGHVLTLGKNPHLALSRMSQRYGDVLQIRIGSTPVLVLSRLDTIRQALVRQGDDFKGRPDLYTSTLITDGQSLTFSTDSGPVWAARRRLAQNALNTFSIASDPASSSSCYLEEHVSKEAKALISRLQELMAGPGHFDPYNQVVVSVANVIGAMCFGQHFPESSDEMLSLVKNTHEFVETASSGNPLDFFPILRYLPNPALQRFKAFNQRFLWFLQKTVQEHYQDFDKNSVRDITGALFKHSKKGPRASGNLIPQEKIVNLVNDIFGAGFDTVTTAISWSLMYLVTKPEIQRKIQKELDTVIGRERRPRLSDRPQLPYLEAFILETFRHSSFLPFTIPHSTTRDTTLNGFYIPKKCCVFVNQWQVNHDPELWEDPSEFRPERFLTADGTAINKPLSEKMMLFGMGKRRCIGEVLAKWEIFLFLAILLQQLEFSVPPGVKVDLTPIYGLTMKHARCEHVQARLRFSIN
Cytochrome P450 2C19 (Homo sapiens), sequence (P33261 whole entry, looked up): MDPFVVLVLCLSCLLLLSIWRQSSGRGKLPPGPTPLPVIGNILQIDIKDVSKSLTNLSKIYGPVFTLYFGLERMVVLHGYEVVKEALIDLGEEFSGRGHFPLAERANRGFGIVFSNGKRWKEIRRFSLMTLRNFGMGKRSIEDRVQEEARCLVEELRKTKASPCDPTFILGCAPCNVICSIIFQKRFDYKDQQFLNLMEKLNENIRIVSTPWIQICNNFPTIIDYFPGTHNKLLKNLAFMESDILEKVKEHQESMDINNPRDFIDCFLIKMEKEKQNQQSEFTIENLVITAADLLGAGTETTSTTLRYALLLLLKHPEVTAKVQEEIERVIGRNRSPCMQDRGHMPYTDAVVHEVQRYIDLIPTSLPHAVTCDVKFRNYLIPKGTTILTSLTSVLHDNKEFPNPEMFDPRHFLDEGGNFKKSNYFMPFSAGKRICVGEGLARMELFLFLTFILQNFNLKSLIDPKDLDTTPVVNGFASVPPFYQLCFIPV
Nuclear receptor subfamily 1 group I member 2 (Homo sapiens), sequence (O75469 whole entry, looked up): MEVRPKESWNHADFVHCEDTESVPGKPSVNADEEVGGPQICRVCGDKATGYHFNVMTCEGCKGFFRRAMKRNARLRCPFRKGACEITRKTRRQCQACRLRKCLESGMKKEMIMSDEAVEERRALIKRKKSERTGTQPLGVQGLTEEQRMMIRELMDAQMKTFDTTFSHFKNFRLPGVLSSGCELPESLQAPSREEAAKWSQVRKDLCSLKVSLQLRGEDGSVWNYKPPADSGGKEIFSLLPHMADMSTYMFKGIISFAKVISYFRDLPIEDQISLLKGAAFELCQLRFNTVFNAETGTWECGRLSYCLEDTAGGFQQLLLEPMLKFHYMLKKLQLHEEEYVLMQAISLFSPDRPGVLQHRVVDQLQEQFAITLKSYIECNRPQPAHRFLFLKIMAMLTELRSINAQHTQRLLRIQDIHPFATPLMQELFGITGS
Cytochrome P450 3A4 (Homo sapiens), sequence (P08684 whole entry, looked up): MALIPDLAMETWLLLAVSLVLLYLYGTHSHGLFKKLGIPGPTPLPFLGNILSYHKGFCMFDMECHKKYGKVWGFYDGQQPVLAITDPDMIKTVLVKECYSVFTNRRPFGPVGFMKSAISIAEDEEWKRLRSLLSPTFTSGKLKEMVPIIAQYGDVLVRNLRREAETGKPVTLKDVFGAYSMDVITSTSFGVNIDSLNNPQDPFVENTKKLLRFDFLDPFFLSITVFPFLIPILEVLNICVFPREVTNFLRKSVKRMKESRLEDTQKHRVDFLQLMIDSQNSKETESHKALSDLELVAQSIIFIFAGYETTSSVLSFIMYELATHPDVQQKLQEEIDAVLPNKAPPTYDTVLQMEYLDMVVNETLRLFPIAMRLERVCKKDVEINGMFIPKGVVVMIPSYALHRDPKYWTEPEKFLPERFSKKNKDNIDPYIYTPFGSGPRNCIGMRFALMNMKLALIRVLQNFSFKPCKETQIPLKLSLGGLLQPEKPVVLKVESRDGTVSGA
Voltage-gated inwardly rectifying potassium channel KCNH2 (Homo sapiens), sequence (Q12809 whole entry, looked up): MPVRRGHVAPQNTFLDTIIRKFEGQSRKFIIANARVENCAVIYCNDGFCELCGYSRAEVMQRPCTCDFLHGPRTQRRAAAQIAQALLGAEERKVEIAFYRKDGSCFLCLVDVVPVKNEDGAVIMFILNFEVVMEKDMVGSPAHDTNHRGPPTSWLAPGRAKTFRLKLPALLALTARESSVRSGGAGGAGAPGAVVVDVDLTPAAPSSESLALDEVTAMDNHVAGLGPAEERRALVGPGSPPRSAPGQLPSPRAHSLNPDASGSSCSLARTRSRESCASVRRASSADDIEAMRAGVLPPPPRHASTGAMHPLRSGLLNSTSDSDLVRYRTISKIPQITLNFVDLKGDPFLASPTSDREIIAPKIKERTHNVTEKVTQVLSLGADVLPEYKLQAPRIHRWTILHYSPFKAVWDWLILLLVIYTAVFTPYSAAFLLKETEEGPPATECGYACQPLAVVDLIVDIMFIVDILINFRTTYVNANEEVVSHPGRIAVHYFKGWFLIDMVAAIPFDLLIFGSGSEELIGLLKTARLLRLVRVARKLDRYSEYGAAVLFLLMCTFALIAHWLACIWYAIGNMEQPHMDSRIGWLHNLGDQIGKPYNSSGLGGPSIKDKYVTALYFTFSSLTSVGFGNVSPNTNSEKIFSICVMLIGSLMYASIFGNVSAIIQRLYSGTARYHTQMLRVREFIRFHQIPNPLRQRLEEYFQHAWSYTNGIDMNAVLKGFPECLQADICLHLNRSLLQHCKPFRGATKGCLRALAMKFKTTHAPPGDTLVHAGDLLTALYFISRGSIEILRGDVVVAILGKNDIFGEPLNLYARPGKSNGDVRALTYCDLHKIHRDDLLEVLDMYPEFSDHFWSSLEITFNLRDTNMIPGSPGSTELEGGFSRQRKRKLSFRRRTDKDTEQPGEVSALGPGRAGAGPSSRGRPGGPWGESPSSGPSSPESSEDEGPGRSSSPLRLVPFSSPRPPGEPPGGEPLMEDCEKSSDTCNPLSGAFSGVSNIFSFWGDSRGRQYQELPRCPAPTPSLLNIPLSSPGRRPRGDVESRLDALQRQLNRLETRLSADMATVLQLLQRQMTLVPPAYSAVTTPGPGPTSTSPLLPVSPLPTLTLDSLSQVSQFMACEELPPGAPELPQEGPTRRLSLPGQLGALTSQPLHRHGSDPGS

`Cc1ccc(N)cc1[N+](=O)[O-]`: the outcome in assay [1], in [3], in [5] and in assay [6] was inactive. Further, the Potency result in assay [2], in assay [4], in assay [8] and in [11] was “inactive” in each case. The Potency was 10.9 µM (active) in assay [7], 35.8 µM (active) in assay [9], 8.02 µM (active) in assay [10] and 40.2 µM (active) in assay [12].
For the molecule `CC(C)CCCCCCN`, the result in assay [1], in assay [3], in assay [5] and in assay [6] was inactive. Further, the Potency result in assay [2], in assay [4], in assay [7], in assay [8], in assay [9] and in assay [10] was “inactive” each time. For the same molecule, the Potency entry in assay [11] and in [12] was “inactive” in each case.
As for `c1ccc(CCCc2ccccn2)cc1`, the molecule was called inactive in assay [1], in assay [3], in assay [5] and in assay [6]. Further, the Potency entry in assay [2], in assay [4], in [11] and in assay [12] was “inactive” in each case. In addition, the Potency in [7] was 34.4 µM (active); in assay [8] it was 5.64 µM (active); in [9], 35.6 µM (active); in assay [10], 22.4 µM (active).
Regarding `CN(C)C(=O)Nc1ccccc1`, the molecule was classed as inactive in [1], in assay [3], in assay [5] and in assay [6]. Moreover, the Potency result in [2], in [4], in assay [7], in assay [13], in assay [9] and in assay [11] was “inactive” throughout. Also, the Potency entry in [12] is “inactive”.
For `CCOC(=O)Cn1c(=O)sc2cccc(Cl)c21`, the molecule was called inactive in [1], in assay [3], in assay [5] and in [6]. Besides, the Potency result in assay [2], in [4] and in assay [11] was “inactive” throughout. The Potency in [7] is 27.3 µM (active); in assay [8], 7.96 µM (active); in assay [9] it was 10 µM (active); in [10] it was 5.03 µM (active).
Turning to `C1C2OC2C2C1C1CC2C2OC12` (stereo not given), the molecule was called inactive in assay [1], in assay [3], in assay [5] and in [6]. The Potency result in [2], in assay [4], in [7], in [13], in assay [10] and in [11] was “inactive” in each case. Also, in assay [12], the Potency result is “inactive”. Besides, in assay [8], the Potency is 40.1 µM (active).
As to `CCCOCC(C)OCC(C)O` (stereo not given), the result in assay [1], in assay [3], in [5] and in assay [6] was inactive. Further, the Potency entry in [2], in [4] and in assay [11] was “inactive” throughout.
In the case of `CCCCCN(CCCCC)C(=O)C(CCC(=O)O)NC(=O)c1ccc(Cl)c(Cl)c1` (stereo not given), the call in assay [1], in assay [3], in assay [5] and in [6] was inactive. The Potency result in assay [2], in assay [4], in [7] and in [10] was “inactive” throughout. Moreover, the results for the Potency in [9] and in assay [11] were 2.19 µM (active) and 9.52 µM (active), respectively.
Take `COCCOC(=O)CC#N`: the molecule was classed as inactive in assay [1], in assay [3], in assay [5] and in assay [6]. Also, the Potency entry in assay [2], in assay [4], in assay [7], in assay [13], in assay [9] and in assay [11] was “inactive” throughout. Moreover, the Potency entry in assay [12] is “inactive”.
In the case of `CCOC(=O)[C@H](CCc1ccccc1)N[C@@H](C)C(=O)N1CCC[C@H]1C(=O)O`, the outcome in assay [1], in assay [3], in assay [5] and in [6] was inactive. In addition, the Potency entry in assay [2], in assay [4], in assay [8], in assay [10] and in [11] was “inactive” each time. Also, the max activation in assay [14] is -3.1%.
As for `CCN1CCN(c2cc3c(cc2F)c(=O)c(C(=O)O)cn3C2CC2)CC1`, the outcome in assay [1], in [3] and in assay [5] was inactive. Besides, the Potency entry in assay [2], in assay [4], in [7], in [13], in assay [8] and in assay [9] was “inactive” in each case. Further, the Potency result in assay [10], in [11] and in assay [12] was “inactive” each time.
